The text below walks through data of PubChem BioAssay (Tox21).

Inconclusive results are not listed. Values without a mark were called inactive. Active and inactive are the calls of the source. Calls follow the shape of the dose curve; as a rule, active = well fitted cell-killing curve with a large enough effect in the repeat runs; inconclusive = weak or mixed curves, or effect the other way; inactive = flat fitted curve, though single readings scatter.
% is scaled to controls: 0 for no effect and ±100 for the full control effect; potency is read from the fitted curve at half-maximal effect.

This test in a line: qHTS assay to identify small molecule antagonists of the estrogen receptor alpha (ER-alpha) signaling pathway using the BG1 cell line in the presence of 0.1 nM 17-beta-estradiol - cell viability counter screen (AID 1259241). Also: nearly all actives have a fitted effect of over 40% in size. As to conditions: VM7Luc4E2 (BG1) viability, CellTiter-Fluor protease, 22 h, 0.1 nM estradiol agonist added; series mostly up to 92.4 µM; activity change, negative = cytotoxicity: at the top concentration. An excerpt: National Center for Advancing Translational Sciences [NCATS]
NIH Chemical Genomics Center [NCGC]
U.S. Environmental Protection Agency [EPA]
National Institutes of Environmental Health Sciences [NIEHS]
National Toxicology Program [NTP]
U.S. Food and Drug Administration [FDA]
Estrogen receptor (ER), a member of the nuclear hormone receptor plays an important role in development, metabolic homeostasis and reproduction. Two subtypes of ER, ER-alpha and ER-beta, have similar expression patterns with some uniqueness in both types. Endocrine disrupting chemicals (EDCs) and their interactions with steroid hormone receptors like ER causes disruption of normal endocrine function. Therefore, it is important to understand the effect of environmental chemicals in ER signaling pathway. For identifying ER antagonists, VM7Luc4E2 cell line was used to screen against Tox21 compound libraries.
VM7Luc4E2 cell line (provided by Denison MS, University of California) endogenously express full-length ER-alpha and is stably transfected with a plasmid containing four estrogen responsive elements (ERE) upstream of a luciferase reporter gene. The current screening for identification of ER-alpha inhibitors against Tox21 compound libraries used lower concentration (0.1 nM) of 17beta-Estradiol as a stimulator. The cytotoxicity of the Tox21 compound libraries against VM7Luc4E2 cell line was tested by measuring live-cell protease activity using CellTiter-Fluor assay in the same wells.
Tox21 Assay Protocol Summary:
VM7Luc4E2 cells were cultured in phenol red free assay medium containing 10% charcoal stripped FBS for 5 days prior to the assay. The cells were dispensed at 4,000 cells/well in 4 uL of assay medium into white wall/solid-bottom 1536-well plates (Corning Life Sciences, Corning, NY) using a Multidrop Combi (ThermoFisher Scientific, Waltham, MA) dispenser. After the assay plates were incubated at 37C and 5% CO2 for 24 hr, 23 nL of compounds dissolved in DMSO, positive controls or DMSO only was transferred to the assay plates by a Pintool station (Kalypsys, San Diego, CA). The transfer of compounds was followed by the addition of 1 uL of 0.1 nM (final concentration) agonist (17beta-Estradiol)/assay medium using a Flying Reagent Dispenser (FRD, Aurora Discovery, San Diego, CA). The plates were incubated at 37C and 5% CO2 for 22 hr. For cytotoxicity assay, 1 uL of CellTiter-Fluor reagent (Promega Corporation, Madison, WI) was added to each well using the FRD and after 30 min incubation at 37C and 5% CO2, The fluorescence intensity was measured using ViewLux plate reader (PerkinElmer, Shelton, CT).
In general terms: qHTS replaces the single test concentration by a dilution series.
For `CCN(Cc1cccc(S(=O)(=O)O)c1)c1ccc(C(=C2C=CC(=[N+](CC)Cc3cccc(S(=O)(=O)[O-])c3)C=C2)c2ccccc2)cc1`, the “activity change, negative = cytotoxicity” value was -3.36% [at 42.5 µM].
The same measure, in the same setting: as for `Cc1nc2ccccn2c(=O)c1CCN1CCC(C(=O)c2ccc(F)cc2)CC1`, the figure is -25.5% [at 42.5 µM]; as for `CC(Cl)C(Cl)Cl` (stereo not given), 4.59%.
On the same count and under the same terms, as for `CNCCCC1c2ccccc2C=Cc2ccccc21`, the figure is -0.725% [at 42.5 µM]; as for `CCc1cccc(N(C)C(N)=Nc2cccc3ccccc23)c1`, -17.5% [at 42.5 µM].
Still for that read-out and setting: as for `C=CC(C)=CCC=C(C)C`, the figure is 0.866%; as for `O=C1NCCN1`, 13.2%; as for `CCCCCCCC/C=C\CCCCCCCC(=O)OC(CO)CO`, 2.02%.
As to `COCc1c(C(C)C)nc(C(C)C)c(/C=C/[C@@H](O)C[C@@H](O)CC(=O)O)c1-c1ccc(F)cc1`, the Potency result is “inactive”.
Regarding `Nc1ccc(S(=O)(=O)O)cc1`, the “activity change, negative = cytotoxicity” value is 2.36%.
Still for that read-out and setting: as for `CC1(C)O[C@@H]2C[C@H]3[C@@H]4CCC5=CC(=O)C=C[C@]5(C)[C@H]4[C@@H](O)C[C@]3(C)[C@]2(C(=O)CO)O1`, the figure is 0.546% [at 42.5 µM].
Same read-out and setting: the result for `CC(=O)N(c1onc(C)c1C)S(=O)(=O)c1ccc(N)cc1` reads 1.94% [at 42.5 µM]; that for `O=C(Nc1ccc([N+](=O)[O-])cc1)Nc1ccc([N+](=O)[O-])cc1`, 2.56% [at 42.5 µM].
On the same count and under the same terms, as for `CCC(C)(C)C1CCC(O)CC1` (stereo not given), the figure is 0.917%; as for `CC(=O)OCC(=O)[C@H]1CC[C@H]2[C@@H]3CCC4=CC(=O)CC[C@]4(C)[C@H]3CC[C@]12C`, 8.19% [at 42.5 µM].
Consider `CCOc1cc(N)c(Cl)cc1C(=O)NCC1CN(Cc2ccc(F)cc2)CCO1` (stereo not given), for which the “activity change, negative = cytotoxicity” value was -8.56% [at 42.5 µM].
Still for that read-out and setting: as for `CCOC(=N)CC(=O)OCC`, the figure is 0.0939%.
With `Cc1cc(O)c(C(C)C)cc1Cl`, the Potency entry was “inactive”.
Consider `[O]=[Bi]`, for which the activity change, negative = cytotoxicity was -2.05% [at 8.39 µM].
Same read-out and setting: the result for `COC(=O)[C@@H]1CC2=CC(=O)CC[C@]2(C)[C@@]23O[C@@H]2C[C@@]2(C)[C@@H](CC[C@@]24CCC(=O)O4)[C@H]13` reads 1.07% [at 42.5 µM].
Same read-out and setting: the result for `COc1ccc(C(=O)c2cccc(O)c2)c(OC)c1` reads -0.423%.
The same measure, in the same setting: the result for `O=C(O)c1cccc(O)c1` reads 10.2%; that for `c1cc[c]([Bi]([c]2ccccc2)[c]2ccccc2)cc1`, 3.32%.
Turning to `CO[C@H]1O[C@H](CO)[C@@H](O)[C@H](O)[C@H]1O`, the “activity change, negative = cytotoxicity” value is 7.81%.
In the case of `O=C(CS)OCCOC(=O)CS`, the “activity change, negative = cytotoxicity” value is 1.23%.
Still for that read-out and setting: the result for `CC(=O)[C@H]1CC[C@H]2[C@@H]3C[C@H](C)C4=CC(=O)CC[C@]4(C)[C@H]3[C@@H](O)C[C@]12C` reads -0.804% [at 42.5 µM]; that for `OCCSc1ccccc1`, -6.29%.
Same read-out and setting: the result for `Nc1nccs1` reads -2.6%; that for `COc1cc2ncnc(Nc3ccc(F)c(Cl)c3)c2cc1OCCCN1CCOCC1`, -20.2% [at 42.5 µM]; that for `COCCOC`, -1.91%.
Same read-out and setting: as for `C[N+](C)(C)CCOC(N)=O`, the figure is -8.81% [at 42.5 µM].
`CC(N)CN` (stereo not given): the “activity change, negative = cytotoxicity” value was -13.9%.
Same read-out and setting: as for `CCC(Cc1ccccc1)(C(=O)c1ccc(N2CCOCC2)cc1)N(C)C` (stereo not given), the figure is -17.7%.
Still for that read-out and setting: as for `CNC(=O)N(c1ccccc1)c1ccccc1`, the figure is 9.42%; as for `NCC1CCCC(CN)C1` (stereo not given), 2.52%.
For `COc1ccccc1N=Nc1c(S(=O)(=O)O)cc2cc(S(=O)(=O)O)cc(NC(C)=O)c2c1O`, the Potency is 22.9 µM (active).
On to `CCCCCCCCCCOS(=O)(=O)O`, for which the “activity change, negative = cytotoxicity” value is 14%.
Still for that read-out and setting: as for `C=C(C)C(=O)OCCOC(=O)CC(C)=O`, the figure is 1.08%.
Same read-out and setting: the result for `CCCCC(=O)O[C@]1(C(=O)CO)[C@@H](C)C[C@H]2[C@@H]3CCC4=CC(=O)C=C[C@]4(C)[C@@]3(F)[C@@H](O)C[C@@]21C` reads -3.07%; that for `CC[C@H](NC(=O)c1cc(F)ccc1NS(=O)(=O)c1cccc2cccnc12)c1ccccc1`, -19.3%.
